Results reported in PubChem BioAssay AID1159580 (chemical genetic matrix, 2015).
In all, about 5,500 compounds went through this assay and about 2,000 (36%) were called active. Another 18% or so got no clear call; they are omitted. Rule as the data show it: active = normalized growth mostly below about 0.91 (no sharp cut-off); inconclusive = no clear call, values can overlap the other calls; inactive = mostly above about 0.92. The list shows a part of the results.

Assay: chemical genetic growth profiling, strain panel (AID 1159580);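 also: tested at 20 µM; growth read once vehicle control cultures reached saturation at 30 °C; 1 = growth at the plate median or of vehicle wells; lower values mean less growth of the strain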
Conditions: growth OD

Measured: normalized growth

NC(N)=O
inactive: S. cerevisiae deletion strains, locus YJR075W, strain HOC1, hits give low values 1.02 | S. cerevisiae deletion strains, locus YKL009W, strain mrt4, hits give low values 1 | S. cerevisiae deletion strains, locus YKL068W, hits give low values 0.992 | S. cerevisiae deletion strains, locus YKL085W, strain MDH1 (second series), hits give low values 0.994 | S. cerevisiae deletion strains, locus YKL085W, strain MDH1, hits give low values 0.994 | S. cerevisiae deletion strains, locus YKL160W, strain elf1, hits give low values 1.02 | S. cerevisiae deletion strains, locus YKL190W, strain CNB1, hits give low values 1 | S. cerevisiae deletion strains, locus YKR001C, strain vps1, hits give low values 1 | S. cerevisiae deletion strains, locus YKR026C, strain gcn3, hits give low values 1.01 | S. cerevisiae deletion strains, locus YKR091W, strain srl3, hits give low values 1 | S. cerevisiae deletion strains, locus YLL001W, strain dnm1, hits give low values 1.01 | S. cerevisiae deletion strains, locus YLL026W, hits give low values 1.02 | S. cerevisiae deletion strains, locus YLL041C, strain sdh2, hits give low values 1.01 | S. cerevisiae deletion strains, locus YLR027C, strain aat2, hits give low values 1.02 | S. cerevisiae deletion strains, locus YLR039C, strain RIC1, hits give low values 1.05 | S. cerevisiae deletion strains, locus YLR058C, strain SHM2, hits give low values 0.99 | S. cerevisiae deletion strains, locus YLR102C, strain apc9, hits give low values 0.986 | S. cerevisiae deletion strains, locus YLR113W, strain HOG1, hits give low values 0.993 | S. cerevisiae deletion strains, locus YLR221C, strain rsa3, hits give low values 0.98 | S. cerevisiae deletion strains, locus YLR258W, strain gsy2, hits give low values 1 | S. cerevisiae deletion strains, locus YLR262C, strain YPT6 (second series), hits give low values 1.03 | S. cerevisiae deletion strains, locus YLR262C, strain YPT6, hits give low values 1.08 | S. cerevisiae deletion strains, locus YLR268W, strain sec22, hits give low values 1.02 | S. cerevisiae deletion strains, locus YLR320W, strain mms22, hits give low values 1 | S. cerevisiae deletion strains, locus YLR330W, strain CHS5, hits give low values 0.988 | S. cerevisiae deletion strains, locus YLR342W, strain FKS1 (second series), hits give low values 0.96 | S. cerevisiae deletion strains, locus YLR342W, strain FKS1, hits give low values 1.01 | S. cerevisiae deletion strains, locus YLR357W, strain rsc2, hits give low values 1.04 | S. cerevisiae deletion strains, locus YLR370C, strain arc18, hits give low values 1.02 | S. cerevisiae deletion strains, locus YLR371W, strain rom2, hits give low values 0.985 | S. cerevisiae deletion strains, locus YLR384C, strain iki3, hits give low values 1.01 | S. cerevisiae deletion strains, locus YLR418C, strain cdc73, hits give low values 1.01 | S. cerevisiae deletion strains, locus YML016C, strain PPZ1, hits give low values 0.999 | S. cerevisiae deletion strains, locus YML032C, strain rad52, hits give low values 1 | S. cerevisiae deletion strains, locus YML120C, strain ndi1, hits give low values 1.03 | S. cerevisiae deletion strains, locus YML124C, strain tub3, hits give low values 0.993 | S. cerevisiae deletion strains, locus YMR058W, strain fet3, hits give low values 1.02 | S. cerevisiae deletion strains, locus YMR078C, strain ctf18, hits give low values 0.992 | S. cerevisiae deletion strains, locus YMR125W, strain sto1, hits give low values 1 | S. cerevisiae deletion strains, locus YMR129W, hits give low values 1.01 | S. cerevisiae deletion strains, locus YMR205C, strain PFK2, hits give low values 1.02 | S. cerevisiae deletion strains, locus YMR223W, strain ubp8, hits give low values 0.992 | S. cerevisiae deletion strains, locus YMR231W, strain pep5, hits give low values 1 | S. cerevisiae deletion strains, locus YMR263W, strain SAP30, hits give low values 1.03 | S. cerevisiae deletion strains, locus YMR307W, strain GAS1, hits give low values 1.02 | S. cerevisiae deletion strains, locus YNL067W, strain RPL9B, hits give low values 1.05 | S. cerevisiae deletion strains, locus YNL071W, strain lat1, hits give low values 1.01 | S. cerevisiae deletion strains, locus YNL128W, strain TEP1, hits give low values 1.02 | S. cerevisiae deletion strains, locus YNL153C, strain GIM3, hits give low values 1.02 | S. cerevisiae deletion strains, locus YNL183C, strain NPR1, hits give low values 0.963 | S. cerevisiae deletion strains, locus YNL209W, strain ssb2, hits give low values 1.01 | S. cerevisiae deletion strains, locus YNL233W, strain BNI4, hits give low values 1 | S. cerevisiae deletion strains, locus YNL248C, strain rpa49, hits give low values 0.978 | S. cerevisiae deletion strains, locus YNL250W, strain rad50, hits give low values 0.991 | S. cerevisiae deletion strains, locus YNL271C, strain bni1, hits give low values 0.988 | S. cerevisiae deletion strains, locus YNL298W, strain CLA4, hits give low values 1 | S. cerevisiae deletion strains, locus YNL307C, strain MCK1, hits give low values 0.993 | S. cerevisiae deletion strains, locus YNL322C, strain KRE1 (second series), hits give low values 1.01 | S. cerevisiae deletion strains, locus YNL322C, strain KRE1, hits give low values 1 | S. cerevisiae deletion strains, locus YNR049C, strain mso1, hits give low values 1.02 | S. cerevisiae deletion strains, locus YNR052C, strain pop2, hits give low values 0.974 | S. cerevisiae deletion strains, locus YOL006C, strain TOP1, hits give low values 1.21 | S. cerevisiae deletion strains, locus YOL012C, strain htz1 1.36 | S. cerevisiae deletion strains, locus YOL147C, strain pex11, hits give low values 0.993 | S. cerevisiae deletion strains, locus YOR001W, strain rrp6, hits give low values 1.02 | S. cerevisiae deletion strains, locus YOR061W, strain CKA2, hits give low values 0.997 | S. cerevisiae deletion strains, locus YOR069W, strain VPS5, hits give low values 1.07 | S. cerevisiae deletion strains, locus YOR070C, strain gyp1, hits give low values 1.01 | S. cerevisiae deletion strains, locus YOR080W, strain dia2, hits give low values 1.02 | S. cerevisiae deletion strains, locus YOR083W, strain WHI5, hits give low values 1 | S. cerevisiae deletion strains, locus YOR106W, strain vam3, hits give low values 1.02 | S. cerevisiae deletion strains, locus YOR136W, strain idh2, hits give low values 0.993 | S. cerevisiae deletion strains, locus YOR144C, strain elg1, hits give low values 0.992 | S. cerevisiae deletion strains, locus YOR184W, strain ser1, hits give low values 0.992 | S. cerevisiae deletion strains, locus YOR231W, strain MKK1, hits give low values 0.993 | S. cerevisiae deletion strains, locus YOR265W, strain rbl2, hits give low values 1.02 | S. cerevisiae deletion strains, locus YOR270C, strain vph1, hits give low values 1.02 | S. cerevisiae deletion strains, locus YOR290C, strain snf2, hits give low values 0.992 | S. cerevisiae deletion strains, locus YOR316C, strain cot1, hits give low values 0.985 | S. cerevisiae deletion strains, locus YPL051W, strain arl3, hits give low values 1.01 | S. cerevisiae deletion strains, locus YPL055C, strain LGE1, hits give low values 1.07 | S. cerevisiae deletion strains, locus YPL078C, strain atp4, hits give low values 1.02 | S. cerevisiae deletion strains, locus YPL106C, strain sse1, hits give low values 0.987 | S. cerevisiae deletion strains, locus YPL240C, strain hsp82, hits give low values 1.01 | S. cerevisiae deletion strains, locus YPL241C, strain CIN2, hits give low values 1.07 | S. cerevisiae deletion strains, locus YPL256C, strain CLN2, hits give low values 1 | S. cerevisiae deletion strains, locus YPR119W, strain clb2, hits give low values 0.992 | S. cerevisiae deletion strains, locus YPR141C, strain kar3, hits give low values 1 | S. cerevisiae deletion strains, locus YPR163C, strain tif3, hits give low values 0.996 | S. cerevisiae deletion strains, locus YPR167C, strain met16, hits give low values 0.989 | S. cerevisiae deletion strains, strain wtn01, hits give low values 0.999 | S. cerevisiae strains, strain wild type, hits give low values 0.991
